We go through 34 molecules from PubChem BioAssay AID623980 (National Center for Advancing Translational Sciences (NCATS), 2012).

SMILES strings stand for the structures. Some of the results follow. Unmarked numbers belong to inactive results. Calls follow the shape of the dose curve; as a rule, active = well fitted curve in the direction sought with a large enough effect; inactive = no such curve, though single readings can be large or run the other way.

The experiment can be described thus: qHTS for Inhibitors of mutant isocitrate dehydrogenase 1 (IDH1): Cherrypicks Autofluorescence Interference.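 Also: 0% = wells with normal resorufin and full inhibition = wells lacking resorufin.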 Particulars: Resorufin detection reagent fluorescence interference, cell-free; series mostly up to 51.2 µM; inhibition of signal: at the top concentration. The source says:
Readout Interference Assay for Inhibitors of IDH1 R132H and WT IDH1 Malignant glioblastomas (WHO grade IV), including primary and secondary glioblastomas, are among the most lethal with a median survival of one year, and unfortunately they are also the most prevalent type of brain tumors. By and large the standard of care of gliomas remains the use of the oral alkylating agent temozolomide and radiotherapy following surgical tumor resection. There is an urgent unmet medical need for novel therapeutics for gliomas. IDH mutations occur in up to 70% of grade II-IV secondary glioblastomas, and IDH1 R132H is the most prevalent mutation. […] Wild-type (WT) IDH1 catalyzes the conversion of isocitrate to a-ketoglutarate with the concomitant reduction of NADP+ to NADPH. In contrast, IDH1 R132H catalyzes the conversion of -ketoglutarate to 2-hydroxyglutarate (2-HG) with the concomitant oxidation of NADPH to NADP+ [5]. Recently, a second significant advancement for the field was the finding that IDH is an oncogene, and that its metabolic product 2-HG may contribute to the pathogenesis of IDH-mutated cancers. […] Although this link to cancer is tantalizing, the direct evidence of how 2-HG drives pathogenesis of gliomas and AML remains a subject of further research. The goal of this detection interference assay is to identify whether the potential small-molecule inhibitors of IDH1 R132H or WT IDH1 confound the fluorescence readout by interfering with the detection reagent. Inhibition of the detection reagent would lead to a decrease in observed fluorescence of the product resorufin relative to the DMSO control. Compounds were screened as concentration-titration series that ranged from 76 uM to 0.15 uM. NIH Molecular Libraries Probe Production Network [MLPCN] NIH Chemical Genomics Center [NCGC] MLSCN Grant: R03 DA032129 PI Name: Dr. Lenny Dang
Detection reagent buffer was dispensed into black, solid 1536-well plates at 9 microL/well in 20 mM Tris buffer, pH 7.5, containing final concentrations of 10 mM MgCl2, 20 mM NaCl, 0.05% BSA, 2 mM beta-ME, 0.008 mM NADPH, 1 mM alpha-ketoglutarate, and 0.008 mM resorufin. Then, 23 nL of compounds or DMSO were delivered to each well using a pin tool. The fluorescence intensity was monitored on an Envision plate reader at 590 nm (Ex 540, Em 590, bodipy mirror, 10 flashes). The %Activity was determined from the corrected fluorescence values. Resorufin at 0x was included to normalize %Activity of identified inhibitors; 0x resorufin values corresponded to 100%Activity (full inhibition), while 1x resorufin values were used to normalize 0%Activity (no inhibition). Concentration-response curves were fitted to the signals arising from the resulting fluorescence. The concentration-response curves were then classified based on curve quality (r2), response magnitude and degree of measured activity, and compounds were subsequently categorized based on their curve class. […] Keywords: Isocitrate dehydrogenase, IDH1, IDH1 R132H, 2-HG, 2-hydroxyglutarate, AML, glioma, MLSMR, MLPCN, NIH Roadmap, qHTS, NCGC
Consider `COc1cc(/C=C2/C(=O)ON=C2C)ccc1OCc1ccccc1F`, for which the “inhibition of signal” value is 4.14%.

`CCCCC(=O)NC(c1ccc(OC)c(OC)c1)c1ccc2cccnc2c1O` (centres undefined): the “inhibition of signal” value was 7.47%.

As to `Cc1ccc2nc(N3C(=O)C(O)=C(C(=O)c4ccco4)C3c3cccc(O)c3)sc2c1` (centres undefined), the “inhibition of signal” value was 6.24%.

In the case of `COc1ccc(/C=C2/SC(=O)N(CCCCCC(=O)Nc3ccccc3C(=O)O)C2=S)cc1`, the “inhibition of signal” value was -2%.

For the molecule `COc1ccc(C(CCN(Cc2ccc(OC)c(OC)c2)C(=O)CCl)c2ccccc2)cc1` (centres undefined), the “inhibition of signal” value is 3.98%.

Take `CC(C)(C)c1ccc(S(=O)(=O)Nc2ccc(O)c(Sc3nc4ccccc4s3)c2)cc1`: the “inhibition of signal” value is -6.05%.

In the case of `CCOC(=O)c1ccc(N2C(=O)c3n[nH]c(-c4ccco4)c3C2c2ccc(O)cc2)cc1` (centres undefined), the “inhibition of signal” value is -3.39%.

Regarding `O=C1c2cccc3cccc(c23)C(=O)N1CCCCCc1n[nH]c(=S)o1`, the “inhibition of signal” value is 8.06%.

On to `CCCc1[nH]nc2c1C(c1ccc(OC)c(Cn3nc(C)c(Br)c3C)c1)C(C#N)=C(N)O2` (centres undefined), for which the “inhibition of signal” value is -4.01%.

For `CCCc1nc2c(c(=O)c3ccccc3n2C)c(=O)n1C1CCCCCC1`, the “inhibition of signal” value is -4.87%.

On to `COC(=O)c1cccc(N(C(=O)c2ccco2)C(C(=O)NC2CCCC2)c2ccco2)c1` (centres undefined), for which the “inhibition of signal” value is 1.47%.

As to `COc1ccc(Cl)cc1-n1c(=S)sc2c(=O)n(-c3ccc(F)cc3)c(SCC(=O)O)nc21`, the “inhibition of signal” value was -36.4%.

Consider `Cc1ccc(Nc2nc(CSc3nnc(-c4ccncc4)n3-c3ccccc3C)cs2)cc1`, for which the “inhibition of signal” value was 10.4%.

In the case of `C(=N/Nc1cc(N2CCOCC2)nc(N2CCOCC2)n1)/c1ccccc1`, the “inhibition of signal” value is -4.67%.

In the case of `Cn1c(COc2ccc(Cl)cc2)nc2ccccc2c1=O`, the “inhibition of signal” value was -3.55%.

Take `COC(=O)c1ccc(-c2c(-c3ccccc3)ncc3cc(OC)c(OC)cc23)cc1`: the “inhibition of signal” value was 5.32%.

As for `Cc1ccc(-c2nn(-c3ccccc3)cc2/C=C2\SC(=S)N(CCCCCC(=O)O)C2=O)o1`, the “inhibition of signal” value is 0.67%.

For the molecule `COc1ccc(/C=N/Nc2cc(N3CCOCC3)nc(C)n2)c(OC)c1`, the “inhibition of signal” value was -13.2%.

As for `O=C(NC(Nc1nc2ccc([N+](=O)[O-])cc2s1)(C(F)(F)F)C(F)(F)F)c1ccccc1`, the “inhibition of signal” value was 7.74%.

As for `Cc1nc(C)c(C(=O)N(c2ccc(C)c(C)c2)C(C(=O)NCc2ccco2)c2ccccc2)s1` (centres undefined), the “inhibition of signal” value is 2.62%.

Regarding `CC(C)N(C(=O)CSc1nc(COc2ccccc2)nc2ccccc12)C(C)C`, the “inhibition of signal” value is -7.76%.

On to `CCCOc1ccc(C2c3c(-c4ccccc4O)n[nH]c3C(=O)N2Cc2cccnc2)cc1` (centres undefined), for which the “inhibition of signal” value is -5.36%.

As to `COc1ccc(C(C(=O)NC2CCCCC2)N(C(=O)c2snc(C(N)=O)c2N)c2ccccc2OC)cc1` (centres undefined), the “inhibition of signal” value is -1.26%.

For `CCC(C)(C)NC(=O)C(c1cccn1C)N(Cc1ccc(C)cc1)C(=O)Cn1nnc2ccccc21` (centres undefined), the “inhibition of signal” value was -2.24%.

For `COc1cc(/C=C2/SC(=S)N(Cc3ccccc3)C2=O)cc(OC)c1O`, the “inhibition of signal” value is 2.53%.

In the case of `CCOC(=O)c1oc2c(CN3CCN(CCO)CC3)c(O)c(CC)cc2c(=O)c1-c1nc2ccccc2s1`, the “inhibition of signal” value was -3.6%.

Take `Cc1cccc(N(C(=O)Cc2cccs2)C(C(=O)NC2CCCC2)c2ccsc2)c1` (centres undefined): the “inhibition of signal” value was -1.86%.

Take `Cc1nc(-c2ccc(Cl)cc2)sc1C(=O)CBr`: the “inhibition of signal” value is 2.34%.

Regarding `CCCNc1ncnc2c1c(-c1ccccc1)cn2-c1ccc(OCC)cc1`, the “inhibition of signal” value was -0.98%.

Take `CCCCOc1ccc(CN2C(=O)C(=O)c3cc(Br)cc(C)c32)cc1OC`: the “inhibition of signal” value was -4.85%.

Take `CC(C)Nc1nc(N(c2ccccc2)c2ccccc2)nc(-n2ccnc2)n1`: the “inhibition of signal” value was 3.09%.

In the case of `N#CC1=C(N)C(C#N)(C#N)[C@H](c2ccsc2)[C@H]2COCC=C12`, the “inhibition of signal” value was 7.1%.

For `COc1cc2c(-c3ccc4c(c3)OCO4)c(-c3ccsc3)oc(=O)c2cc1OC`, the “inhibition of signal” value was 2.12%.

For the molecule `CCSc1nc2sc3c(c2c(=O)n1-c1ccc(C)cc1)CCN(C)C3`, the “inhibition of signal” value was -9.92%.
